Results on eight molecules are retold here after PubChem BioAssay (NCI).

The assay is described as follows: NCI Yeast Anticancer Drug Screen. Data for the rad52 strain (AID 147).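 Further: 0% = growth of vehicle-treated control cultures.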 As to conditions: S. cerevisiae rad52 mutant growth inhibition, hits give high values. How it is done:
Growth inhibition of yeast strains with defined genetic alterations is measured as a screen for potential anti-cancer activity. Selected strains with alterations in DNA damage repair or cell cycle control were exposed to compounds and growth inhibition was measured relative to vehicle treated controls. The strain used in this assay is rad52

About 79,000 compounds went through this panel and 15% of them were active in at least one assay; those are over-represented in the sample as a whole. Values without a mark were called inactive. Calls of active or inactive are those of the source. No stated cut-off is given here; in the data, active means growth inhibition above about 70%; inactive means the rest.

`Cc1cc(C)c(N2C(=O)CC(Sc3ccccc3N)C2=O)c(C)c1` (stereo not given): the growth inhibition runs as follows: (at 1.2 µM) -27%; (at 3.7 µM) -20%; (at 11.0 µM) -31%; (at 33.0 µM) -14%; (at 100.0 µM) -22%.

On to `NC(N)=NCCCS(=O)(=O)Nc1ccc(Nc2c3ccccc3nc3cc([N+](=O)[O-])ccc23)cc1`, for which the growth inhibition is, setting by setting: (at 1.2 µM) -26%; (at 3.7 µM) 8%; (at 11.0 µM) 36%; (at 33.0 µM) 79% (active); (at 100.0 µM) 91% (active).

`CC(=O)Oc1ccc(N2C(=O)C3c4[nH]c5ccccc5c4C4CCC(C(C)(C)C)CC4C3C2=O)cc1` (stereo not given): the growth inhibition was 7% (at 1.2 µM); 87% (active) (at 3.7 µM); 96% (active) (at 11.0 µM); 96% (active) (at 33.0 µM); 90% (active) (at 100.0 µM).

With `CC(=O)N1C(=O)/C(=C\C(=O)c2ccc(Cl)cc2)c2ccccc21`, the growth inhibition runs as follows: (at 1.2 µM) 8%; (at 3.7 µM) 34%; (at 11.0 µM) 59%; (at 33.0 µM) 93% (active); (at 100.0 µM) 94% (active).

On to `C/C(=N\NC(=S)NNC(=S)N(C)c1ccccc1)c1ccccn1`, for which the growth inhibition is, setting by setting: (at 1.2 µM) 9%; (at 3.7 µM) 40%; (at 11.0 µM) 97% (active); (at 33.0 µM) 98% (active); (at 100.0 µM) 83% (active).

For the molecule `CCCCCCCCCCCCCC(=O)OC(C)CCC1CCCO1` (stereo not given), the growth inhibition runs as follows: (at 1.2 µM) -2%; (at 3.7 µM) 0%; (at 11.0 µM) 2%; (at 33.0 µM) 1%; (at 100.0 µM) -8%.

For `CC(C)(C)c1ccc(O)c(C(c2ccc([N+](=O)[O-])cc2)c2cc(C(C)(C)C)ccc2O)c1`, the growth inhibition reads like this: (at 1.2 µM) 29%; (at 3.7 µM) 24%; (at 11.0 µM) 57%; (at 33.0 µM) 79% (active); (at 100.0 µM) 84% (active).

For the molecule `CCCCCCSc1nc(COC(=O)NC)c(COC(=O)NC)n1C`, the growth inhibition reads like this: (at 1.2 µM) -1%; (at 3.7 µM) 0%; (at 11.0 µM) -2%; (at 33.0 µM) 25%; (at 100.0 µM) 98% (active).
